This note sets out measurements from PubChem BioAssay (NCI).

Among the test systems are HCT-15 colon; HT29 colon; SNB-75 CNS; SNB-19 CNS; U251 CNS; PC-3 prostate; SK-MEL-5 melanoma; UACC-62 melanoma; LOX IMVI melanoma; SK-MEL-28 melanoma; SK-MEL-2 melanoma; SN12C renal; UO-31 renal; TK-10 renal; ACHN renal; CAKI-1 renal; A498 renal; CCRF-CEM leukemia; MOLT-4 leukemia.
Holding throughout (test): NCI-60 one-dose screen, 48 h (100 = growth as untreated, 0 = no growth, -100 = all killed)
What all share (settings): 10 µM

The structures appear in SMILES notation. Compounds without any hit were thinned out: in the full panel of roughly 83,000, 20% have a hit.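 Single-concentration screen, 48 h exposure, 96-well plates. Endpoint: percent growth. Below 10 = active.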 Values without a mark were called inactive. Activity calls are given as the source filed them.

Regarding `COc1cccc2c1O/C(=C\c1ccc([N+](=O)[O-])s1)C2=O`, the growth with HCT-15 colon was 8.57% (active); with HT29 colon, 77.3%; in the assay on SNB-75 CNS, 81.5%; with SNB-19 CNS it was 86.6%; in the assay on U251 CNS it was 45.2%; with PC-3 prostate, 32.9%. Moreover, the growth was 73.7% with SK-MEL-5 melanoma; 35.9% in the assay on UACC-62 melanoma; 40.6% in the assay with LOX IMVI melanoma; 78.4% in the assay on SK-MEL-28 melanoma; 43.3% with SK-MEL-2 melanoma; 70.1% with SN12C renal. Also, the growth with UO-31 renal is -0.107% (active); in the assay with TK-10 renal, 73.6%; in the assay with ACHN renal, 67.5%; in the assay with CAKI-1 renal, 90.9%; in the assay on A498 renal, 109%; in the assay with CCRF-CEM leukemia, 43.6%. The growth in the assay on MOLT-4 leukemia is 75.5%.

As for `C#Cc1ccc(-n2c(/C=C/c3cc(OC)c(OC)c(OC)c3)nc3ncccc3c2=O)cc1`, the growth with HCT-15 colon is 48.6%; in the assay with HT29 colon it was 16%; with SNB-75 CNS, 34%; in the assay with SNB-19 CNS, 88.9%; with U251 CNS, 79.3%; with PC-3 prostate it was 43.8%. Besides, the growth with SK-MEL-5 melanoma is 9.66% (active); in the assay on UACC-62 melanoma it was 52.7%; in the assay with LOX IMVI melanoma, 56.9%; in the assay on SK-MEL-28 melanoma it was 77.6%; with SK-MEL-2 melanoma it was -2.4% (active); in the assay with SN12C renal, 82.1%. Further, the growth is 45.8% in the assay on UO-31 renal; 112% in the assay with TK-10 renal; 60.5% in the assay with ACHN renal; 64.2% in the assay on CAKI-1 renal; 24.5% in the assay on A498 renal; 55.9% with CCRF-CEM leukemia. The growth in the assay on MOLT-4 leukemia was 65.2%.

For `CC(=O)OCC(COC(C)=O)(COC(C)=O)COC(C)=O`, the growth with HCT-15 colon is 102%; in the assay with HT29 colon, 102%; with SNB-75 CNS, 105%; in the assay with SNB-19 CNS, 104%; with U251 CNS it was 103%; with PC-3 prostate it was 102%. Further, the growth in the assay with SK-MEL-5 melanoma was 93%; in the assay on UACC-62 melanoma, 103%; with LOX IMVI melanoma, 98.1%; in the assay with SK-MEL-28 melanoma, 121%; with SK-MEL-2 melanoma it was 101%; in the assay with SN12C renal, 108%. The growth in the assay with UO-31 renal is 84.7%; in the assay with TK-10 renal it was 108%; with ACHN renal, 110%; in the assay with CAKI-1 renal, 103%; in the assay with A498 renal it was 73.4%; in the assay with CCRF-CEM leukemia, 103%. Besides, the growth in the assay on MOLT-4 leukemia is 93.5%.

As for `CN1CCN(c2nc(-c3cccnc3)nc3sc4c(c23)CCCCCC4)CC1`, the growth was 93.2% in the assay with HCT-15 colon; 91.3% with HT29 colon; 67.4% in the assay on SNB-75 CNS; 101% in the assay with SNB-19 CNS; 72.3% in the assay on U251 CNS; 66.7% with PC-3 prostate. Also, the growth in the assay with SK-MEL-5 melanoma is 87.9%; in the assay on UACC-62 melanoma, 103%; in the assay with LOX IMVI melanoma, 78.6%; in the assay with SK-MEL-28 melanoma, 99.7%; in the assay on SK-MEL-2 melanoma it was 114%; with SN12C renal, 90.8%. The growth in the assay with UO-31 renal is 75%; in the assay with TK-10 renal, 108%; with ACHN renal, 89.6%; in the assay on CAKI-1 renal, 86.7%; in the assay with A498 renal, 99.3%; with CCRF-CEM leukemia, 92.4%. For the same molecule, the growth with MOLT-4 leukemia is 39.6%.

As for `Cc1cccc2c(Nc3ccc(NS(C)(=O)=O)cc3)c3ccc([N+](=O)[O-])cc3nc12`, the growth is 6.83% (active) with HCT-15 colon; -10.3% (active) in the assay on HT29 colon; 19.7% in the assay on SNB-75 CNS; 25.7% in the assay with SNB-19 CNS; 3.4% (active) with U251 CNS; 18% with PC-3 prostate. For the same molecule, the growth in the assay with SK-MEL-5 melanoma is -19.4% (active); with UACC-62 melanoma it was 1.92% (active); in the assay with LOX IMVI melanoma it was -43.5% (active); with SK-MEL-28 melanoma, -5.65% (active); in the assay on SK-MEL-2 melanoma, -19.1% (active); in the assay on SN12C renal, 7.61% (active). The growth with UO-31 renal is 10.5%; with TK-10 renal, 20.7%; in the assay with ACHN renal, -11.4% (active); in the assay on CAKI-1 renal, 6.69% (active); in the assay with A498 renal, -11.2% (active); in the assay with CCRF-CEM leukemia, -9.83% (active). Besides, the growth in the assay on MOLT-4 leukemia is -5.36% (active).

For `CCOC(=O)CNC(=O)Nc1ccc(Oc2ccc(NC(=O)NCC(=O)OCC)cc2)cc1`, the growth was 99.2% in the assay with HCT-15 colon; 107% in the assay on HT29 colon; 74.4% in the assay on SNB-75 CNS; 104% in the assay with SNB-19 CNS; 93.8% in the assay on U251 CNS; 86.9% in the assay with PC-3 prostate. The growth in the assay on SK-MEL-5 melanoma is 97.1%; in the assay on UACC-62 melanoma it was 92.4%; with LOX IMVI melanoma, 91.9%; in the assay on SK-MEL-28 melanoma, 91%; with SK-MEL-2 melanoma, 115%; with SN12C renal, 94.7%. Besides, the growth in the assay with UO-31 renal was 83.2%; in the assay on TK-10 renal, 114%; in the assay with ACHN renal it was 102%; in the assay with CAKI-1 renal it was 95.1%; in the assay with A498 renal it was 95.7%; with CCRF-CEM leukemia, 89.4%. Also, the growth in the assay on MOLT-4 leukemia is 107%.

As for `Nc1ccc(Sc2ccc3c4c2cccc4c(=O)n2c4ccccc4nc32)cc1`, the growth is 40.5% with HCT-15 colon; 66.7% in the assay on HT29 colon; 43.7% in the assay with SNB-75 CNS; 46.3% with SNB-19 CNS; 39.9% with U251 CNS; 50.4% in the assay on PC-3 prostate. Moreover, the growth in the assay on SK-MEL-5 melanoma is 39.4%; in the assay on UACC-62 melanoma, 31.9%; with LOX IMVI melanoma, 29.2%; in the assay with SK-MEL-28 melanoma, 73.7%; in the assay on SK-MEL-2 melanoma, 84.1%; in the assay with SN12C renal, 19.2%. Further, the growth with UO-31 renal is 9.28% (active); with TK-10 renal, 78.6%; with ACHN renal, 22.1%; in the assay on CAKI-1 renal, 5.9% (active); in the assay with A498 renal, 58.8%; in the assay with CCRF-CEM leukemia, 44.9%. For the same molecule, the growth with MOLT-4 leukemia was -6.87% (active).

For `COc1ccc(-c2ccc(-c3ccc(C(=N)N)c(F)c3)s2)cc1`, the growth was -78.9% (active) in the assay with HCT-15 colon; -90% (active) in the assay with HT29 colon; -98.9% (active) in the assay on SNB-75 CNS; -89.6% (active) in the assay with SNB-19 CNS; -95.1% (active) in the assay with U251 CNS; -88.6% (active) in the assay with PC-3 prostate. Besides, the growth was -93.9% (active) in the assay with SK-MEL-5 melanoma; -88.9% (active) with UACC-62 melanoma; -84.3% (active) in the assay on LOX IMVI melanoma; -91.5% (active) in the assay on SK-MEL-28 melanoma; -75.3% (active) with SK-MEL-2 melanoma; -79.2% (active) in the assay with SN12C renal. Further, the growth is -86.8% (active) with UO-31 renal; -96.4% (active) with TK-10 renal; -89.7% (active) in the assay on ACHN renal; -89.8% (active) with CAKI-1 renal; -97.4% (active) in the assay with A498 renal; -68.3% (active) with CCRF-CEM leukemia. Moreover, the growth with MOLT-4 leukemia was -80.1% (active).
